AddAB inh: growth inhibition of E. coli expressing H. pylori AddAB, primary screen, AddAB inhibitor project, absorbance | inhibition, % at 11.9 µM | 330,000 tested, 0.29% active | AID 435030, 2010; in the data active means inhibition above about 12%
phage Ecoli inh: growth loss of phage-infected E. coli, primary screen, RecBCD inhibitor project, absorbance, with phage, HTS; inhibition, % at 11.9 µM; 360,000 tested, 0.26% active; AID 651602, 2012; in the data active means inhibition above about 11%
Tat export inh: E. coli Tat export inhibitors, primary screen, MC4100, TorA-mCherry reporter, fluorescence, single point | inhibition, % at 10 µM | AID 488895, 2010 | 340,000 tested, 0.036% active;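 active means mean replicate inhibition at least 50% and at least half of replicates individually reaching 50%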;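 further: exported cargo escapes ClpAP degradation while cytoplasmic cargo is degraded and loses fluorescence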
E coli growth-1: E. coli growth inhibition, primary screen, OD600; Escherichia coli growth, 23 h; active compounds read low; OD600 absorbance (no concentration beside the values); AID 1053175, 2014; 330,000 tested, 0.21% active;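 active means OD600 absorbance below the run mean of sample wells minus 3.6 SD, in any replicate, cut at about 0.56 in these data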
E coli growth-2: E. coli V3065 growth inhibition, primary screen, counter-screen for AddAB inhibitor project, absorbance, OD600; 18 h; inhibition, % at 11.9 µM; 330,000 tested, 0.27% active; AID 449728, 2010;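 active means inhibition above the campaign's mean inhibition across all tested compounds plus 3 SD, cut at about 9.9% in these data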;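 further: uninfected addAB+ strain grown without phage in ampicillin broth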
AddAB confirm: growth loss of phage-infected E. coli expressing H. pylori AddAB, confirmation, AddAB inhibitor project, absorbance, E. coli V3065, T4 phage, triplicate | shares compounds with AddAB inh | OD; T4 phage with gene 2 nonsense mutations | inhibition, % at 11.9 µM | 880 tested, 64% active | AID 488942, 2010;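 active means mean inhibition above a set limit taken from the earlier primary screen, cut at about 13% in these data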;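 further: higher means less bacterial growth since AddAB block lets phage replicate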
RecBCD counter: growth loss of RecBCD+ E. coli with mutant T4 phage, counter-screen for AddAB inhibitor project, absorbance, V66 E. coli; shares compounds with AddAB inh; OD growth; inhibition, % at 11.9 µM; 880 tested, 73% active; AID 488955, 2010;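 active means mean inhibition above the mean of solvent-only control wells plus 3 SD, cut at about 4% in these data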;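 further: optical density read after an 18 h incubation at 37 °C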
Bact viability: bacterial viability inhibition counter-screen, confirmation, counter-screen for AddAB inhibitor project, absorbance; 880 tested, 35% active; inhibition, % at 11.9 µM; shares compounds with AddAB inh; AID 488956, 2010; absorbance (AddAB counterscreen); in the data active means inhibition above about 25%
Large screens that a line does not name were inactive (follow-up assays come after a bar, where shown). A selection: hits, their analogues and other compounds. The true share with any hit is near 0.5%.

O=C(CC1NS(=O)(=O)OC2CCCCC12)c1ccccc1 (configuration not stated)	none (no result: AddAB inh, phage Ecoli inh, Tat export inh, E coli growth-2)
Cn1ccnc1SCC(=O)c1ccc(Cl)cc1	AddAB inh 82, E coli growth-2 35 | AddAB confirm inactive | RecBCD counter inactive | Bact viability inactive
COc1cc(C=CC(=O)N2CCN(CC(O)COc3ccccc3)CC2)cc(OC)c1OC (configuration not stated)	none (no result: AddAB inh, phage Ecoli inh, Tat export inh, E coli growth-2)
COc1ccc(C(NC(C)=O)c2ccc3cccnc3c2O)c(OC)c1 (configuration not stated)	AddAB inh 12 (no result: phage Ecoli inh) | AddAB confirm inactive | RecBCD counter 6.8 | Bact viability inactive
CC(=O)N1CCN(c2ccc(NC(=O)c3ccc([N+](=O)[O-])o3)cc2Cl)CC1	AddAB inh 14 | AddAB confirm 56 | RecBCD counter 4.9 | Bact viability inactive
Cc1cc(=O)[nH]c(N=N/C(=N/Nc2ccccc2C)c2ccccc2)n1	none (no result: E coli growth-1)
CCCC(=O)NC(c1ccc(C)cc1)c1ccc2cccnc2c1O (configuration not stated)	AddAB inh 24, E coli growth-2 34 (no result: phage Ecoli inh, E coli growth-1) | AddAB confirm 28 | RecBCD counter 26 | Bact viability inactive
CC(C)COc1ccc(S(=O)(=O)n2cc(F)c(=O)[nH]c2=O)cc1	AddAB inh 12.9 | AddAB confirm inactive | RecBCD counter inactive | Bact viability inactive
O=C(CN1CCCc2ccccc21)N/N=C/c1c(O)ccc2ccccc12	AddAB inh 15.0, E coli growth-2 11.2 (no result: E coli growth-1) | AddAB confirm inactive | RecBCD counter 5.3 | Bact viability inactive
O=C(NC(=Nc1nc2ccccc2o1)NC(=O)c1ccccc1)c1ccccc1	none
O=C(NCc1cccs1)C1CCN(S(=O)(=O)c2cccc3cccnc23)CC1	AddAB inh 17.4 | AddAB confirm inactive | RecBCD counter inactive | Bact viability inactive
CCCCCCn1ccc(=N)cc1	none
O=S1(=O)Nc2c(ccc3cccnc23)-c2ccccc21	AddAB inh 50.7, E coli growth-1 0.222, E coli growth-2 51.4 (no result: phage Ecoli inh) | AddAB confirm 44.8 | RecBCD counter 49.0 | Bact viability 46.4
COc1cccc(/C=N/Nc2cc(-n3nc(C)cc3-c3ccccc3)ncn2)c1O	AddAB inh 18.4, E coli growth-2 16.9 (no result: E coli growth-1) | AddAB confirm inactive | RecBCD counter 8.8 | Bact viability inactive
Oc1ccc(/C=N/NC(=S)Nc2cccnc2)c(O)c1	AddAB inh 16, E coli growth-2 11 (no result: E coli growth-1) | AddAB confirm inactive | RecBCD counter 11 | Bact viability inactive
CCCCn1c(SCC(=O)c2ccc(O)c(O)c2)nc2ccsc2c1=O	AddAB inh 15 (no result: phage Ecoli inh) | AddAB confirm inactive | RecBCD counter 4.7 | Bact viability inactive
Cc1ccc(C(=NO)c2oc3c(C)c4oc(=O)cc(C)c4cc3c2C)cc1	none (no result: AddAB inh, phage Ecoli inh, Tat export inh, E coli growth-2)
O=C(NCCCn1ccnc1)C(=O)NCC(c1ccco1)N1CCN(c2ccccc2)CC1 (configuration not stated)	none
COc1ccc(NS(=O)(=O)c2ccc(N)cc2)nn1	none (no result: phage Ecoli inh, Tat export inh, E coli growth-1)
O=C(Cc1ccc([N+](=O)[O-])cc1)NCc1cccnc1	none
O=C(O)CN1C(=O)/C(=C\c2cc(Br)ccc2OCc2ccc(Cl)cc2)SC1=S	none (no result: AddAB inh, E coli growth-2)
COc1cccc(/C=N/NC(=O)c2[nH]c(C)c(C(=O)N/N=C/c3cccc(OC)c3O)c2C)c1O	AddAB inh 28, phage Ecoli inh 22, E coli growth-2 28 (no result: E coli growth-1) | AddAB confirm 18 | RecBCD counter 21 | Bact viability inactive
CC(C)c1ccc(NC(=S)NC2CCCCCC2)cc1	AddAB inh 98, E coli growth-2 87 | AddAB confirm inactive | RecBCD counter inactive | Bact viability inactive
Cc1ccnc(NC(c2cccnc2)c2ccc3cccnc3c2O)c1 (configuration not stated)	AddAB inh 12, phage Ecoli inh 15, Tat export inh inconclusive, E coli growth-2 12 | AddAB confirm inactive | RecBCD counter 12 | Bact viability inactive
Cc1cccc(NC(=S)NNC(=O)c2ccc(O)cc2O)c1C	none
Cc1ccc(OCC(=O)Nc2cc(C)on2)c([N+](=O)[O-])n1	AddAB inh 19.4, E coli growth-2 15.2 | AddAB confirm 42.4 | RecBCD counter 6.7 | Bact viability 25.9
COc1cc(NC(=O)c2cc(C3CC3)on2)c(OC)cc1Cl	AddAB inh 98, E coli growth-2 77 | AddAB confirm inactive | RecBCD counter inactive | Bact viability inactive
Nc1nc(=S)c2[nH]c(=S)[nH]c2[nH]1	none (no result: AddAB inh, E coli growth-2)
O=C(NCc1ccccc1Cl)C1CCN(S(=O)(=O)N2CCCCCC2)CC1	none
Cc1ccc(CN=c2c([N+](=O)[O-])nn(-c3ccc4c(c3)OCCO4)n2O)cc1	none
CCOC(=O)c1cn(C2CC2)c2c(F)c(NCCCN(C)C)c(F)cc2c1=O	AddAB inh 13.2 | AddAB confirm 12.8 | RecBCD counter inactive | Bact viability inactive
FC(F)(F)c1cccc(Sc2nc(-c3ccccc3)nnc2C(F)(F)F)c1	none
CC1CN(C(C)CO)C(=O)c2cccc(NC(=O)Nc3ccc(C(F)(F)F)cc3)c2OC1CN(C)S(=O)(=O)c1cn(C)cn1 (configuration not stated)	none (no result: AddAB inh, phage Ecoli inh, Tat export inh, E coli growth-2)
CCn1nnc(NC(=O)c2ccc([N+](=O)[O-])o2)n1	AddAB inh 19, E coli growth-2 11 | AddAB confirm 61 | RecBCD counter 6.5 | Bact viability inactive
Cc1ccc(/C=C2\C(=O)Nc3ccccc32)o1	AddAB inh 62, phage Ecoli inh 17, E coli growth-1 0.51, E coli growth-2 19 | AddAB confirm 98 | RecBCD counter 14 | Bact viability 44
CC(=O)Nc1ccc2nc(NC(=O)c3ccco3)sc2c1	none
CC(=O)Nc1ccc2nc(NC(=O)c3ccc([N+](=O)[O-])o3)sc2c1	AddAB inh 15 | AddAB confirm 41 | RecBCD counter 5.7 | Bact viability inactive
N#CC1=C(N)OC2=C(CN(Cc3ccccc3)CC2=Cc2cccnc2)C1c1cccnc1 (configuration not stated)	none (no result: AddAB inh, phage Ecoli inh, Tat export inh, E coli growth-2)
S=c1nc[nH]c2c1ncn2C1CCCO1 (configuration not stated)	AddAB inh 26.4, E coli growth-2 22.4 (no result: E coli growth-1) | AddAB confirm inactive | RecBCD counter inactive | Bact viability inactive
Oc1ccccc1N=N/C(=N/Nc1ccccc1O)c1ccccc1	none (no result: E coli growth-1)
NS(=O)(=O)c1ccc(CCNC(=O)CSc2ccsc2[N+](=O)[O-])cc1	AddAB inh 16, E coli growth-2 15 | AddAB confirm 40 | RecBCD counter 5.4 | Bact viability 32
